PubChem BioAssay

Key:
[1] = system: Botulinum neurotoxin type F light chain protease (Clostridium botulinum); test: Botulinum neurotoxin type F light chain protease inhibition, multiplex microsphere flow cytometry, validation set (AID 588459); details: multiplex microsphere protease substrate cleavage assay, at 10 µM, hits give high values
[2] = molecular target: Botulinum neurotoxin type A (Clostridium botulinum) (UniProt P0DPI0); test: BoNT/A light chain protease inhibitors, biochemical, multiplex microsphere flow cytometry, validation set (AID 588460); details: at 10 µM, hits give high values
[3] = molecular target: Lethal factor (Bacillus anthracis) (UniProt P15917); test: Lethal factor protease inhibitors, Bacillus anthracis, multiplex microsphere cleavage assay, validation set (AID 588461); details: flow cytometry, at 10 µM, hits give high values

Measured: inhibition

CC1(C)CC(=O)c2cc(O)ccc2O1
inactive: [1] 2% | [2] 0.1% | [3] -2.1%

CN1C2CCC1CC(OC(c1ccccc1)c1ccccc1)C2 (stereo not given)
inactive: [1] 2.3% | [2] 0.7% | [3] 1.9%

COc1ccc(/C=C(/C#N)c2cccnc2)cc1OC
inactive: [1] -0.3% | [2] 1% | [3] -7.4%

CN(C)CCCN1c2ccccc2Sc2ccccc21
inactive: [1] -0.5% | [2] -0.5% | [3] -3.7%

Cc1cccc2c(=O)n3c(nc12)CCCCC3
inactive: [1] 0.4% | [2] -1.4% | [3] -10.4%

CCOC(=O)Nc1ccc2c(c1)N(C(=O)CCN1CCOCC1)c1ccccc1S2
inactive: [1] -1.6% | [2] -1.4% | [3] 0.2%

CC(=O)N1CC23C=CC(CC2CC12CCCCCC2)O3 (stereo not given)
inactive: [1] 1.3% | [2] -1.4% | [3] 1.3%

CC(C)c1ccc2[nH]c3c(c2c1)CCCC3=O
inactive: [1] 0.3% | [2] -0.8% | [3] -3.4%

Cc1ccc(C(=O)COC(=O)c2cnccn2)cc1[N+](=O)[O-]
inactive: [1] 2.8% | [2] -0.2% | [3] -5.2%

COc1cccc(N2C(=O)[C@H]3C(C(=O)c4cnccn4)=NN[C@H]3C2=O)c1
inactive: [1] 3% | [2] -0.2% | [3] 4.8%

COc1cc(C(=O)N/C(=C\c2cn(C)c3ccccc23)C(=O)NCCCO)cc(OC)c1OC
inactive: [1] 2% | [2] -1.2% | [3] -2.5%

CC1(C)Cc2ccccc2-c2nc(-c3ccccc3)oc(=O)c21
inactive: [1] -1.9% | [2] 0% | [3] -0.2%

CC(=O)N1CCn2c3c(c4cc(C)ccc42)CCCC31 (stereo not given)
inactive: [1] 3.1% | [2] -0.3% | [3] -2.3%

Cc1ccc(OCCCCn2ccnc2C)c(C)c1
inactive: [1] -5.4% | [2] -1.6% | [3] -1.6%

CNc1c2c(nn1C)CCCC2
inactive: [1] 0.6% | [2] -1.3% | [3] -3.5%
